{"source": "PubChem BioAssay AID2401", "about": "(Southern Research Specialized Biocontainment Screening …, 2010)", "note": "Out of some 2,200 compounds screened, about 530 (24%) were called active.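 The calls were made as follows: active = inhibition above a set limit at one or more concentrations of the dose series; inactive = inhibition under that limit at every dose.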 Not all results are given here. Results with a measured potency or affinity are listed apart."}
{"assay": "S. Typhimurium nonspecific reporter signal inhibition – Salmonella Typhimurium, GFP fluorescence, counter-screen for PhoP regulon inhibitor project, dose response (AID 2401);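 also: S. typhimurium with Mg-insensitive nmpC-GFP reporter grown at 10 µM Mg2+; drop in reporter fluorescence reflects general culture growth inhibition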", "details": "4 h; series mostly up to 150 µM"}
{"smiles": "COc1ccc(C(C)C)cc1S(=O)(=O)Nc1ccc(Cl)cn1", "outcome": "inactive"}
{"smiles": "O=C(Nc1cnc2ccccc2c1)N1CCOCC1", "outcome": "inactive"}
{"smiles": "CN(C)S(=O)(=O)Nc1ccc(C(=O)O)cc1", "outcome": "inactive"}
{"smiles": "c1ccc2c(C3=NNC(=NC4CCCCC4)SC3)c[nH]c2c1", "outcome": "inactive"}
{"smiles": "O=C(CSc1nc2ccccc2o1)Nc1ccc(N2CCOCC2)cc1", "outcome": "inactive"}
{"smiles": "CNc1nnc(-c2cccc(N(C)C)c2)s1", "outcome": "inactive"}
{"smiles": "O=S(=O)(c1ccccc1)N(CC(O)Cn1c2ccccc2c2ccccc21)c1ccccc1", "note": "(centres undefined)", "outcome": "inactive"}
{"smiles": "CCCn1c(NCCO)nc2ccccc21", "outcome": "inactive"}
{"smiles": "COC(=O)C(CCSC)NC(=O)c1cccc([N+](=O)[O-])c1", "note": "(centres undefined)", "outcome": "inactive"}
{"smiles": "Cc1ccc(CNC(=O)C2CCCN(S(=O)(=O)c3c(C)noc3C)C2)cc1", "note": "(centres undefined)", "outcome": "inactive"}
{"smiles": "Cn1cccc1C(=O)OCc1csc(-c2ccccc2)n1", "outcome": "inactive"}
{"smiles": "Nc1ccc(C(=O)OCc2nc3ccccc3[nH]2)cc1", "outcome": "inactive"}
{"smiles": "Cc1ccc(C)n1-c1cc([N+](=O)[O-])ccc1-n1ccnc1", "outcome": "inactive"}
{"smiles": "Cc1cc(-c2csc(NC(=O)c3ccccc3C(F)(F)F)n2)c(C)n1Cc1ccccc1", "outcome": "inactive"}
{"smiles": "Cc1nc(NCc2ccc3c(c2)OCO3)c2oc3ccccc3c2n1", "outcome": "inactive"}
{"smiles": "Cc1scc(C(=O)O)c1-c1c(C(=O)O)csc1C", "outcome": "inactive"}
{"smiles": "O=[N+]([O-])c1ccccc1/C=N/N1CCN(c2ccncc2S(=O)(=O)N2CCCCC2)CC1", "outcome": "inactive"}
{"smiles": "CCOc1ccc(C(=O)Nc2ccccc2CC)cc1[N+](=O)[O-]", "outcome": "inactive"}
{"smiles": "CCOc1ccc(CSC(=N)N)cc1[N+](=O)[O-]", "outcome": "inactive"}
{"smiles": "CCOc1ccc(C(=O)NC(=S)Nc2ccc(N3CCCCC3)cc2)cc1[N+](=O)[O-]", "outcome": "inactive"}
{"smiles": "COc1nc(-c2ccccc2)ccc1-c1noc(C)n1", "outcome": "inactive"}
{"smiles": "CCCc1cc(N2CCN(c3ccccn3)CC2)n2nc(C)c(-c3ccccc3)c2n1", "outcome": "inactive"}
{"smiles": "CCc1ccc(CNc2ccc(O)cc2)cc1", "outcome": "inactive"}
{"smiles": "Nc1nc(N)nc(-c2ccccc2)n1", "outcome": "inactive"}
{"smiles": "CCn1c2ccccc2c2nnc(SCC(=O)Nc3ccc4c(c3)OCO4)nc21", "outcome": "inactive"}
{"smiles": "CCn1c2ccccc2c2cc(NC(=O)COc3ccccc3)ccc21", "outcome": "inactive"}
{"smiles": "CCn1cc(C(=O)OCC(=O)Nc2ccc(S(=O)(=O)N3CCCC3)cc2)c(=O)c2ccc(C)nc21", "outcome": "inactive"}
{"smiles": "CCn1cc(C(=O)O)c(=O)c2cnc(N3CCN(C(=S)NC(=O)c4ccc(Cl)cc4)CC3)nc21", "outcome": "inactive"}
{"smiles": "Cc1ccc(NC(=O)C(=O)NCCOc2ccccc2Cl)cc1", "outcome": "inactive"}
{"smiles": "O=C1CC(c2ccccc2)n2nc(NC(=O)c3ccccc3)nc2N1", "note": "(centres undefined)", "outcome": "inactive"}
{"smiles": "Cc1ccccc1NC(=O)c1ccc(-n2cncn2)nc1", "outcome": "inactive"}
{"smiles": "Nc1cc(N)nc(SCC(=O)Nc2ccc3c(c2)OCCCO3)n1", "outcome": "inactive"}
{"smiles": "Cc1nn(-c2ccc(Cl)cc2)c2[nH]c(=O)c(CNCc3ccc4c(c3)OCO4)cc12", "outcome": "inactive"}
{"smiles": "CCCSc1nc(N2CCCC2)c2c(c1C#N)CC(C)(C)OC2", "outcome": "inactive"}
{"smiles": "O=C(CCn1nnc(-c2cccs2)n1)NCc1ccccc1Cl", "outcome": "inactive"}
{"smiles": "Nc1scc(-c2ccncc2)c1Cl", "outcome": "inactive"}
{"smiles": "CN(C)c1ccnc(-n2cccc2/C=N/OCc2ccccc2)c1C#N", "outcome": "inactive"}
{"smiles": "CCOC(=O)c1cn(CC)c2cc(N3CCOCC3)c(F)cc2c1=O", "outcome": "inactive"}
{"smiles": "CCOC(=O)N1CCN(C(=O)c2cn(CC(C)C)c(=O)c3c2c2ccccc2n3C)CC1", "outcome": "inactive"}
{"smiles": "Cc1cc(C)c2nc(NNC(=O)c3ccc(S(=O)(=O)N4CCc5ccccc5C4)cc3)sc2c1", "outcome": "inactive"}
{"smiles": "Cc1ccc2nc(SCCCCOc3ccccc3)[nH]c2c1", "outcome": "inactive"}
{"smiles": "CN(c1ccccc1)S(=O)(=O)c1cc(C(=O)Nc2nc3ccccc3[nH]2)ccc1Cl", "outcome": "inactive"}
{"smiles": "O=C(CSc1nnnn1-c1ccccc1)CC(=O)Nc1ccc(Cl)cc1", "outcome": "inactive"}
{"smiles": "CCOC(=O)CSc1n[nH]c(NC(=O)c2cccc(C)c2)n1", "outcome": "inactive"}
{"smiles": "Cc1cccc(C(=O)NC(=S)Nc2ccc(N3CCOCC3)cc2)c1", "outcome": "inactive"}
{"smiles": "CCn1cc(C(=O)O)c(=O)c2cc(F)c(N3CCN(C(=S)NC(=O)c4ccccc4Cl)CC3)cc21", "outcome": "inactive"}
{"smiles": "CCCS(=O)(=O)N1CCCC(C(=O)N2CCN(c3ccccn3)CC2)C1", "note": "(centres undefined)", "outcome": "inactive"}
{"smiles": "COc1cc(NC(=O)CSc2nnnn2Cc2ccc3c(c2)OCO3)cc(OC)c1", "outcome": "inactive"}
{"smiles": "Cc1cccc(-n2ncc3c(NCc4ccc5c(c4)OCO5)ncnc32)c1", "outcome": "inactive"}
{"smiles": "O=C1Nc2ccccc2C(O)(C(=O)N2CCCCC2)N1c1ccccc1", "note": "(centres undefined)", "outcome": "inactive"}
{"smiles": "Cc1cccnc1N(C(=O)Nc1ccccc1)C1=NCC(C)(C)S1", "outcome": "inactive"}
{"smiles": "Cc1nn(-c2ncc(C(F)(F)F)cc2Cl)c(=O)n1-c1cccc(Cl)c1", "outcome": "inactive"}
{"smiles": "CCCc1ccc(C(=O)CCC(=O)O)cc1", "outcome": "inactive"}
{"smiles": "COc1ccc(OC)c(C(C(=O)NCc2ccco2)N(C(=O)Cn2nnc3ccccc32)C(C)C)c1", "note": "(centres undefined)", "outcome": "inactive"}
{"smiles": "COc1ccc(C2C=C(c3ccc(Cl)cc3)Nc3nc(NC(C)=O)nn32)cc1", "note": "(centres undefined)", "outcome": "inactive"}
{"smiles": "C=CCn1c(C)cc(C(=O)CSc2nc(N)cc(N)n2)c1C", "outcome": "inactive"}
{"smiles": "Cc1ccc(C(C(=O)NCc2ccco2)N(CCc2ccccc2)C(=O)Cn2nnc3ccccc32)o1", "note": "(centres undefined)", "outcome": "inactive"}
{"smiles": "CCCOc1ccc(C(=O)N2CCCC2C(=O)O)cc1", "note": "(centres undefined)", "outcome": "inactive"}
{"smiles": "O=C(CN1CCC(NC(=O)c2cccc(F)c2)CC1)NCc1ccccc1F", "outcome": "inactive"}
{"smiles": "CCn1cc(C(=O)O)c(=O)c2cc(F)c(N3CCN(S(=O)(=O)c4ccc(NC(C)=O)cc4)CC3)cc21", "outcome": "inactive"}
{"smiles": "CCCOc1ccc(C(=O)CCC(=O)OCC(=O)N2CC(=O)Nc3ccccc32)cc1", "outcome": "inactive"}
{"smiles": "COc1cccc(C2C3=C(Nc4[nH]n(-c5ccccc5)c(=O)c42)c2ccccc2C3=O)c1", "note": "(centres undefined)", "outcome": "inactive"}
{"smiles": "COC(=O)c1sc2ccccc2c1-n1cccc1C(=O)C(=O)Nc1ccc(Cl)cc1", "outcome": "inactive"}
{"smiles": "COc1cccc(-n2c(SCC(=O)Nc3ccc4c(c3)CCC4)nc3ccccc3c2=O)c1", "outcome": "inactive"}
{"smiles": "CCOC(=O)C(NC(=O)c1cccc(Cl)c1)(OCc1ccccc1)C(F)(F)F", "note": "(centres undefined)", "outcome": "inactive"}
{"smiles": "COc1ccccc1CC1(C)NC(=O)N(CC(=O)N2CC(C)OC(C)C2)C1=O", "note": "(centres undefined)", "outcome": "inactive"}
{"smiles": "Cn1c(NCc2cccs2)nc2ccccc21", "outcome": "inactive"}
{"smiles": "COc1ccc(OC)c(S(=O)(=O)N(C)CC(=O)N2CCc3ccccc3C2)c1", "outcome": "inactive"}
{"smiles": "CCCC(=O)c1c[nH]c(C(=O)NCCCN2CCOCC2)c1", "outcome": "inactive"}
